For some of these results: Results with a measured potency or affinity are listed apart.

What all share (set-up): scale not given: direction of the effect not stated beside the values
For test [1], the target named is Protein translocase subunit SecA (Escherichia coli (strain K12)) (UniProt P10408). Description: Assay to Identify E. coli SecA ATPase Inhibitors. The settings on record: 30 µM. Format: functional.
For test [2], the target named is T1, Ubiquitin-activating enzyme e1, putative (Leishmania donovani (strain BPK282A1)) (UniProt E9BSI1).
T1 sequence (whole entry): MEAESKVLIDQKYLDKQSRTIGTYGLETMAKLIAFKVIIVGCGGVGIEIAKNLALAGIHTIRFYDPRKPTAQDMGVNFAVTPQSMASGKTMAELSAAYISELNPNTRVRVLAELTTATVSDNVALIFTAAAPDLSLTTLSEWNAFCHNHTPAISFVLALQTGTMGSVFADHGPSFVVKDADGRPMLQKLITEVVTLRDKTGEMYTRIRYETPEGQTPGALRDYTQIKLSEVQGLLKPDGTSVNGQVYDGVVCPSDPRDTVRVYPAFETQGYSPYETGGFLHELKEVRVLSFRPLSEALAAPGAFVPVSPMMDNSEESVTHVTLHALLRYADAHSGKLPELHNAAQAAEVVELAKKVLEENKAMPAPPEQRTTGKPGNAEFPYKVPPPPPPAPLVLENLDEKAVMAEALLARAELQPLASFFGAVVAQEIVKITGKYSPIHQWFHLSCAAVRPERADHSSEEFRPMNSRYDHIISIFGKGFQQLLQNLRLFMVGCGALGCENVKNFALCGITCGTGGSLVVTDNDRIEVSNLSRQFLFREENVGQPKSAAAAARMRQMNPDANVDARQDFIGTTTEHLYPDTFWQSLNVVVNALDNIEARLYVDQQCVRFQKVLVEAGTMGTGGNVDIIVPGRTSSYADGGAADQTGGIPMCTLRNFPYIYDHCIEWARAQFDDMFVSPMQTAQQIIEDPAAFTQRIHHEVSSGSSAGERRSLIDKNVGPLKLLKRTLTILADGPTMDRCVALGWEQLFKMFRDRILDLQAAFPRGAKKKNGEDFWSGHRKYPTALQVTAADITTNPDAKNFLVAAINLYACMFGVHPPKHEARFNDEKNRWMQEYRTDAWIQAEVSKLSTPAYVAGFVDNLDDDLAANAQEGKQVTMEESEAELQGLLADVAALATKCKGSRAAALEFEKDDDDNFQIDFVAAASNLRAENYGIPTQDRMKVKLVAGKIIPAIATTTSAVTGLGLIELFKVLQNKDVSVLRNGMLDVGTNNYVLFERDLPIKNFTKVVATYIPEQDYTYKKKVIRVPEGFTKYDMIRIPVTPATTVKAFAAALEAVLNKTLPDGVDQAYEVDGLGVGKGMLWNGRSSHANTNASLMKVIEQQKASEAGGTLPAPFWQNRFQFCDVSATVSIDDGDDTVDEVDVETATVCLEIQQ
Description: Leishmania donovani Ubiquitin Activating Enzyme (LdE1). The settings on record: 30 µM. Format: functional.

Test [3] addresses Sialic acid-binding Ig-like lectin 9 (Homo sapiens) (UniProt Q9Y336). Kind of test: Hs-Siglec9 ALPHAscreen SOP 20170721. To be noted: 10 µM. Background: Bead proximity is the source of the signal in Alpha formats.
For a further test, the system named is Trypanosoma cruzi. Description: Trypanosoma cruzi phosphomannomutase and mannose-1-phosphate guanylyltransferase assay. The test is classed as functional. The settings on record: 10 µM.
Test [4] concerns the target T2, Arginase-2, mitochondrial (Homo sapiens) (UniProt P78540).
T2 sequence (whole entry): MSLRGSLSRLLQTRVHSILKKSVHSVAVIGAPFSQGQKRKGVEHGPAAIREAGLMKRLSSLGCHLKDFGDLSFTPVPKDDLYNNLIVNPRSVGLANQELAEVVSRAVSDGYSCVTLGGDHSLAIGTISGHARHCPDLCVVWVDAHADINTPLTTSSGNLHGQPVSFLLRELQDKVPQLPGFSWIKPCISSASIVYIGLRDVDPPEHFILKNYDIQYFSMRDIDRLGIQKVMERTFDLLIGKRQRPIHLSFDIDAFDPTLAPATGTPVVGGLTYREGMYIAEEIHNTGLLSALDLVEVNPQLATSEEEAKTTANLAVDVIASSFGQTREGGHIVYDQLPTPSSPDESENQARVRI
Description: in vitro enzyme assay to detect the production of urea directly proportional to the activity of Arginase II. Further: in the data most compounds retested in dose-response had high values. The test is classed as functional. To be noted: 33.3 µM.

Test [5] addresses T3, Proteasome subunit beta (Trypanosoma cruzi) (UniProt O96673).
T3 sequence (whole entry): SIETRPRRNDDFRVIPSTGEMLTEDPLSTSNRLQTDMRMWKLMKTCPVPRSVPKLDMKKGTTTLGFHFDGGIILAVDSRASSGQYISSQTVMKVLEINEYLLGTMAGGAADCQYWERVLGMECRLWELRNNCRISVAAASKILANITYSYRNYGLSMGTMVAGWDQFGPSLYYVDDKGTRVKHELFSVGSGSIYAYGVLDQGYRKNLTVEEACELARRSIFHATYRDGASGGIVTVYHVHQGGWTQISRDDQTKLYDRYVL
Kind of test: Trypanosoma cruzi proteasome chymotrypsin-like activity (TcProtChymo) assay. Further: in the data most compounds retested in dose-response had high values. The test is classed as functional. The settings on record: 9.37 µM.

For a further test, the species on record is Homo sapiens. Kind of test: To identify inhibition of the IFN signalling (Jak-Stat) pathway via expression of an eGFP reporter gene under the control of an IFN-stimulated response element (ISRE) containing MxA promoter. The test is classed as functional. The settings on record: 30 µM. (In general: Reporter assays use an easily measured gene product as a stand-in for the process of interest.)

Test [6] addresses T4, Tyrosyl-tRNA synthetase, putative (Trypanosoma cruzi (strain CL Brener)) (UniProt Q4DSP6).
T4 sequence (whole entry): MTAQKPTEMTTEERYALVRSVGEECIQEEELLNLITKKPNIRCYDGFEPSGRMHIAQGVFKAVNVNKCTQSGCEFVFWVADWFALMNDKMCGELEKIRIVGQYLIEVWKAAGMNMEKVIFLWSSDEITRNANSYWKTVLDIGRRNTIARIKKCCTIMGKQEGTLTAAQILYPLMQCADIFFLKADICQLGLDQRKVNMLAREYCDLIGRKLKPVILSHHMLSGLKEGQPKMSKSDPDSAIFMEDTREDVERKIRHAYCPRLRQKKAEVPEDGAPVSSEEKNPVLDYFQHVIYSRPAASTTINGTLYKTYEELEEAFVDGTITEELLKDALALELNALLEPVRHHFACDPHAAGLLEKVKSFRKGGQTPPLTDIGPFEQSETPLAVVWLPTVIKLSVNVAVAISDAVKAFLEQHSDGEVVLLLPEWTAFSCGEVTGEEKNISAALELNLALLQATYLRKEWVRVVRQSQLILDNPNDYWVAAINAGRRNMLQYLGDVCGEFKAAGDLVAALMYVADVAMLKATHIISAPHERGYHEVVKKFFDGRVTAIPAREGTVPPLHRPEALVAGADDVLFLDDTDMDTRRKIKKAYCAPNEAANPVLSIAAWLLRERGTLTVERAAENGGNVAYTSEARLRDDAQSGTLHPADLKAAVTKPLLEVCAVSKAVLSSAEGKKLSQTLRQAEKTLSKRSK
Kind of test: Trypanosoma cruzi tyrosyl tRNA synthetase (TcYRS) _High Tyrosine SOP. Further: in the data most compounds retested in dose-response had high values. To be noted: 30 µM. Format: functional.

For test [7], the target named is T4, Tyrosyl-tRNA synthetase, putative (Trypanosoma cruzi (strain CL Brener)). Description: Trypanosoma cruzi tyrosyl tRNA synthetase (TcYRS) SOP. To be noted: 30 µM. Format: functional.
The target of test [8] is Chromo domain-containing protein 1 (Saccharomyces cerevisiae (strain ATCC 204508 / S288c) (Baker's yeast)) (UniProt P32657). Kind of test: ScCHD-1 Enzyme Inhibition Assay. Further: in the data most compounds retested in dose-response had high values. The test is classed as functional. The settings on record: 30 µM.
Chromo domain-containing protein 1 (Saccharomyces cerevisiae (strain ATCC 204508 / S288c) (Baker's yeast)), sequence (P32657 whole entry, the tested form may be a part): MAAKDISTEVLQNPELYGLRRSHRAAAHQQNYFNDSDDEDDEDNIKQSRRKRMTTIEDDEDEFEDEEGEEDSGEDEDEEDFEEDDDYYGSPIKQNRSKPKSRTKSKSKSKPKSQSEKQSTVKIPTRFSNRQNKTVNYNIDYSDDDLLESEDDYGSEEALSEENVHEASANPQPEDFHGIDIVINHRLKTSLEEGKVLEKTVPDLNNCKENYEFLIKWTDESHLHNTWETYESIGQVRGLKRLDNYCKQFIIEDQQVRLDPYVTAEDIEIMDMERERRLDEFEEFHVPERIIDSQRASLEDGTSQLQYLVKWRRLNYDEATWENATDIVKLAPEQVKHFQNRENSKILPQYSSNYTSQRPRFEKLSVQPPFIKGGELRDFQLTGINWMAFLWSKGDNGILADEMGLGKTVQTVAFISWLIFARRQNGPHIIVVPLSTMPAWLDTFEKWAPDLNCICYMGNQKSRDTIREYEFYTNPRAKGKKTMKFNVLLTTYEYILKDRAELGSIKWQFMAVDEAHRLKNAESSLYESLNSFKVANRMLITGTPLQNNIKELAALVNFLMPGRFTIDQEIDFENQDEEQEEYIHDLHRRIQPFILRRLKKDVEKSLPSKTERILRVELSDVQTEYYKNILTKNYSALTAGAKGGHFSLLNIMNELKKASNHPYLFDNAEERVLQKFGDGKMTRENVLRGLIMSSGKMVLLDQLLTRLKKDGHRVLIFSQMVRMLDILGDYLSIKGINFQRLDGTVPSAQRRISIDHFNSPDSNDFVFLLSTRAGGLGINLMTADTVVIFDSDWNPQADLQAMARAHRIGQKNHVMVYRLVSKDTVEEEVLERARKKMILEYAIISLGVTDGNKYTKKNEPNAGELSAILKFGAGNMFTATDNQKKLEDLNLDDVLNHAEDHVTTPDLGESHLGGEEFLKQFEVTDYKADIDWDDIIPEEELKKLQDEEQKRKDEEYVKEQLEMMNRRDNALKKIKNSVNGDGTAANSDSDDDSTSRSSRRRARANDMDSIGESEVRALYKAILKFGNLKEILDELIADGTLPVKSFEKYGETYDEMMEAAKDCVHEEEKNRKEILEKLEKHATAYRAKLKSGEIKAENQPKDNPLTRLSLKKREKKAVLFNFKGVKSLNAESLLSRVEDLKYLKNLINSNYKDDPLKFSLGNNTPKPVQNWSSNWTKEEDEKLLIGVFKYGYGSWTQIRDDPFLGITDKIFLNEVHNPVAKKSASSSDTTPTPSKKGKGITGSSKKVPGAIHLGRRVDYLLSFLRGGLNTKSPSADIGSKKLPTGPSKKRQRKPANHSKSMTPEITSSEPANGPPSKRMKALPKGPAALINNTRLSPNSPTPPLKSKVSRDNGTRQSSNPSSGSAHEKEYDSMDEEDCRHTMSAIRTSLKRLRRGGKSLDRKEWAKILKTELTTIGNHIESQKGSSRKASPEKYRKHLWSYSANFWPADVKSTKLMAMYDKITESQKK

Sialic acid-binding Ig-like lectin 9 (Homo sapiens), sequence (Q9Y336 whole entry): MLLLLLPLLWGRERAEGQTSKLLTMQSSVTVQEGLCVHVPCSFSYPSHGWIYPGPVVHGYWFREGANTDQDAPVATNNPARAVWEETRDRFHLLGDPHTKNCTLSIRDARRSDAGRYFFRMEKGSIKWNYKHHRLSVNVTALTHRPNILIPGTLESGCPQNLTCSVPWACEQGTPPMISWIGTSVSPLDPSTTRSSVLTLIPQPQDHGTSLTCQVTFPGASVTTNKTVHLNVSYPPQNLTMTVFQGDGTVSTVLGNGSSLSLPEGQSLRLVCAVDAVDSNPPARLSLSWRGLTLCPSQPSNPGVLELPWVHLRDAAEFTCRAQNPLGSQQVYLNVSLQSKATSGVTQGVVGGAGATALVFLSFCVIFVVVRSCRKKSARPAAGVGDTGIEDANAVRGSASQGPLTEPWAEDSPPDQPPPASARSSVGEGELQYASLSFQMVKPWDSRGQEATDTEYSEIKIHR
Protein translocase subunit SecA (Escherichia coli (strain K12)), sequence (P10408 whole entry): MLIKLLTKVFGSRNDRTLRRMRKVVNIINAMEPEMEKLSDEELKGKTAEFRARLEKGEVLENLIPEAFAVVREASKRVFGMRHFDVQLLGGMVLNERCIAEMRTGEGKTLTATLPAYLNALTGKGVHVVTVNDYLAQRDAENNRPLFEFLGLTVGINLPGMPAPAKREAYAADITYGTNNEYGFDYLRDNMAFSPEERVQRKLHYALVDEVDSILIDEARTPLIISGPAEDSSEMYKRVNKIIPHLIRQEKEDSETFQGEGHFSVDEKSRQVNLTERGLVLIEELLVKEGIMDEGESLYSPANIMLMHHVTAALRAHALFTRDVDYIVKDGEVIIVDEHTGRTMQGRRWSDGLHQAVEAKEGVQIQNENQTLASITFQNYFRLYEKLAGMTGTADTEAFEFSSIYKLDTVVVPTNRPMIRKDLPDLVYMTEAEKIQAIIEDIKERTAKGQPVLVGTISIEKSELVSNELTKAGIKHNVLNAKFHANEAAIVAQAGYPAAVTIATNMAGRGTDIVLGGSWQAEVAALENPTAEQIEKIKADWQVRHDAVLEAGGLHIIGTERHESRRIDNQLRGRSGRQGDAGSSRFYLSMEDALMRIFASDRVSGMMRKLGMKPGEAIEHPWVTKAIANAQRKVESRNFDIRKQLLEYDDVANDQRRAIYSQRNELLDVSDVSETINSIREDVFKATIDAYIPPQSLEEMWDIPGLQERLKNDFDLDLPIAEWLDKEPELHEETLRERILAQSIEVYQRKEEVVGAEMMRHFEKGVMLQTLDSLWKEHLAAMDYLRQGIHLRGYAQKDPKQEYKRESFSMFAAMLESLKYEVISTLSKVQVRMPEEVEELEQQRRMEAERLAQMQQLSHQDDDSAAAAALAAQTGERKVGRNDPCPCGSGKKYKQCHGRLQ

`CCN(Cc1cccc2c1OCO2)C(=O)NC1CC1`: the Percent Effect in [1] was -0.28%; in [2], 13%; in test [3] it was 9.18%; in the test with Trypanosoma cruzi, 1.68%; in [4], -7.17%; in test [5], 1.75%. Further, the Percent Effect in the test listed under Homo sapiens is 3.66%; in test [6] it was 3.92%; in test [7], 28.2%; in [8], -7.71%.

For the compound `CN(Cc1ccsc1)C(=O)CN1CCOC(Cn2cccn2)C1` (stereo not given), the Percent Effect is -9.25% in test [1]; 7.79% in test [2]; -1.67% in [3]; -1.49% with Trypanosoma cruzi; -0.615% in test [4]; -3.51% in test [5]. In addition, the Percent Effect was 19.9% in the test filed under Homo sapiens, 0% in test [6], -16.5% in test [7] and -7.08% in test [8].

With `O=S(=O)(c1ccccc1Cl)N1CCc2nc(C3CCNCC3)ncc2C1`, the Percent Effect in [1] is -4.22%; in test [2], 1.33%; in test [3] it was 8.22%; in the test with Trypanosoma cruzi it was 3.75%; in [4] it was -1.33%; in test [5] it was 12.2%. Also, the Percent Effect in the test filed under Homo sapiens was 34.8%; in [6], 6.35%; in [7], 12.5%; in [8], -26.2%.

Consider `Cn1cc(CN2CCOCC3(C2)CN(c2ccccc2)C(=O)CO3)cn1` (stereo not given), for which the Percent Effect is -5.71% in test [1]; 9.09% in test [2]; -4.81% in test [3]; -1.85% with Trypanosoma cruzi; 0% in test [4]; 5.03% in [5]. The Percent Effect is -7.25% in the test filed under Homo sapiens, 6.84% in [6], 10.3% in test [7] and -1.15% in test [8].

As for `CC(C)c1nc(CN(C)C2CCN(CCNS(C)(=O)=O)C2)no1` (stereo not given), the Percent Effect in test [1] was -0.486%; in test [2], 15.6%; in test [3], -6.45%; in the test on Trypanosoma cruzi it was -5.78%; in [4], -11.7%; in test [5], 12.5%. For the same compound, the Percent Effect in the test filed under Homo sapiens is 12.2%; in test [6], 3.92%; in test [7], 7.06%; in test [8] it was -13%.

With `Cc1cc(C2CCCN2CCCS(=O)(=O)c2ccccc2)no1` (stereo not given), the Percent Effect in test [1] was -1.74%; in [2], 5.13%; in test [3] it was 19.5%; in the test on Trypanosoma cruzi it was -1.41%; in [4], -1.23%; in test [5], -8.11%. Moreover, the Percent Effect is 8.46% in the test listed under Homo sapiens, 3.35% in test [6], 8.43% in [7] and -1.93% in [8].

As for `CCc1nc(CN(C)C2CCN(CCc3ccccn3)C2)no1` (stereo not given), the Percent Effect was -0.239% in test [1]; 21.3% in test [2]; -5.99% in test [3]; 4.02% in the test on Trypanosoma cruzi; -3.55% in test [4]; 22.8% in test [5]. The Percent Effect is 12.5% in the test listed under Homo sapiens, 6.84% in test [6], 15.4% in test [7] and -14.1% in test [8].

For the compound `CC(C)(N)C(=O)N1CCCC1c1cncc(Oc2ccc(F)cc2)n1` (stereo not given), the Percent Effect in test [1] is -4.32%; in [2], 17.3%; in [3] it was 10.6%; with Trypanosoma cruzi, 0.789%; in [4] it was -0.443%; in test [5], 1.31%. The Percent Effect in the test listed under Homo sapiens was -1.85%; in test [6] it was 6.35%; in test [7], 15%; in [8], -24.2%.

As to `Cc1ncc2c(n1)CCN(Cc1nc3ccccc3o1)C2`, the Percent Effect in [1] is -4.63%; in test [2] it was 16%; in [3], -1.93%; in the test with Trypanosoma cruzi, 0.201%; in [4] it was -6.21%; in test [5], 16%. For the same compound, the Percent Effect in the test filed under Homo sapiens is -5.07%; in test [6], 7.89%; in test [7] it was 25.6%; in test [8], -11%.

Take `CS(=O)(=O)NCC1CCCN(C(=O)c2ccc(Cl)o2)C1` (stereo not given): the Percent Effect in [1] was 1.32%; in test [2] it was 7.79%; in test [3], -4.36%; in the test with Trypanosoma cruzi it was -0.746%; in test [4], 7.58%; in test [5] it was 14.6%. The Percent Effect in the test filed under Homo sapiens was -11.3%; in test [6], 4.9%; in [7], 18.8%; in test [8], -10%.

`O=C(NCC1CC1)C1CCC2(CCN(C(=O)c3ccccn3)CC2)O1` (stereo not given): the Percent Effect in [1] is -3.07%; in test [2], 1.3%; in [3] it was -0.0517%; in the test on Trypanosoma cruzi, -2.44%; in [4] it was 2.74%; in test [5], -2.66%. Moreover, the Percent Effect was 9.93% in the test listed under Homo sapiens, -4.83% in test [6], -10% in test [7] and -4.71% in test [8].

As to `O=C(NCCCN1CCc2ccccc2C1)c1cccnc1O`, the Percent Effect in [1] is -1.75%; in test [2] it was 10.7%; in test [3], 3.3%; in the test on Trypanosoma cruzi, -0.803%; in test [4], 2.22%; in [5], 2.8%. Further, the Percent Effect is 4.99% in the test listed under Homo sapiens, 2.63% in test [6], 10.3% in test [7] and -11.3% in [8].

Regarding `CN(C)c1cc(CNC(=O)Nc2ccc(S(C)(=O)=O)nc2)ccn1`, the Percent Effect is -1.24% in [1]; 10.3% in test [2]; -5.84% in [3]; 0.845% in the test on Trypanosoma cruzi; 1.64% in test [4]; 10.3% in test [5]. Also, the Percent Effect was -0.626% in the test listed under Homo sapiens, 6.22% in test [6], 25.3% in test [7] and -2.59% in test [8].

The values above are taken from ChEMBL document CHEMBL3988442, “University of Dundee, Small-Polar-MMV Screening Library” (2021).
